Results: PubChem BioAssay (Tox21)
Results filed as inconclusive are left out. Where a call stands in place of a potency, no number is given. Active and inactive are the calls of the source. The call rests on the fitted dose curve.

Each molecule was assayed against 5-hydroxytryptamine receptor 2A (Homo sapiens) (UniProt P28223) (assay: 5-hydroxytryptamine receptor 2A (HTR2A) small molecule agonists, cell-based qHTS assay (AID 1963587; further: nearly all actives have a fitted effect of over 30% in size)). Details: HTR2A-CHO cells, calcium flux fluorescence, agonist mode; series mostly up to 76.8 µM.
Chain of 5-hydroxytryptamine receptor 2A (Homo sapiens) (P28223 whole entry, looked up): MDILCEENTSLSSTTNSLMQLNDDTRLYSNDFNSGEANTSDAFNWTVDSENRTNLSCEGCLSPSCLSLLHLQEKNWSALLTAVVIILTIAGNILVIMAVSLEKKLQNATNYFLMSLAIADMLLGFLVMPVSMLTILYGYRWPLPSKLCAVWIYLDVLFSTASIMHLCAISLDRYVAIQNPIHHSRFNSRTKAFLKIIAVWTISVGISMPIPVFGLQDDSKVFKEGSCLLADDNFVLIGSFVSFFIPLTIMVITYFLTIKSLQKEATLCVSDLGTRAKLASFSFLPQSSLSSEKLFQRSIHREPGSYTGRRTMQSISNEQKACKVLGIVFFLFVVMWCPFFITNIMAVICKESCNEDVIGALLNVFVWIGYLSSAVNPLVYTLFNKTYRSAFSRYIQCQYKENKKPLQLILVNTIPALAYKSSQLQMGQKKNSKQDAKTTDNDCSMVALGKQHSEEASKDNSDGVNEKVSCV
From the text: National Center for Advancing Translational Sciences [NCATS]
Division of Preclinical Innovation [DPI]
U.S. Environmental Protection Agency [EPA]
National Institutes of Environmental Health Sciences [NIEHS]
National Toxicology Program [NTP]
U.S. Food and Drug Administration [FDA]
The HTR2A receptor is a subtype of the 5-HT2 receptor that belongs to the serotonin receptor family and is a G protein-coupled receptor (GPCR). The HTR2A-CHO cell line stably expressing human 5-hydroxytryptamine receptor 2A (HTR2A) can be used for screening agonists of interactions between 5-HT2 and its ligands. The HTR2A-CHO calcium flux assay is a homogeneous fluorescence-based assay for detecting the intracellular calcium level using FDSS kinetic plate reader system.
HTR2A-CHO cells were dispensed at 2000 cells/3uL/well in 1536-well black-clear bottom plates using a Multidrop Dispenser. After the assay plates were incubated at a 37 C/5% CO2 incubator for 18 h, 3 uL of Dye Loading Buffer was transferred to the assay plate by a Flying Reagent Dispenser. The assay plates were incubated at 37 C for 1h. For agonist mode, 23 nL of compounds dissolved in DMSO, positive controls or DMSO only was transferred to the assay plate by a pin tool. The fluorescence intensity in the plates was measured using FDSS 7000EX kinetic plate reader for 2 min at 1 sec intervals.
In the case of O=Cc1cc2ccccc2o1, the Potency is reported as “inactive”.
Cc1ccc(/C(=C\CN2CCCC2)c2ccccn2)cc1 was tested, and the Potency was “inactive”.
In the case of CC(CCC(=O)O)C(=O)O (stereo not given), the Potency is reported as “inactive”.
For CN(CC1(C)CCCO1)S(=O)(=O)c1ccc(Cl)c(S(N)(=O)=O)c1 (stereo not given), the Potency was “inactive”.
In the case of CC(=O)S[C@H](C(=O)N[C@H]1Cc2ccccc2[C@H]2CCC[C@@H](C(=O)O)N2C1=O)C(C)C, the Potency is reported as “inactive”.
With Cc1ccc2c(ccc3ccccc32)c1 the Potency was “inactive”.
O=C(O)c1ccccc1-n1cc(C(=O)O)c(=O)c2cc(Nc3c(F)cc(F)cc3Cl)c(Cl)cc21 was tested, and the Potency was “inactive”.
With CC(C)(C)c1cc(Cc2cc(C(C)(C)C)c(O)c(C(C)(C)C)c2)cc(C(C)(C)C)c1O the Potency was “inactive”.
For CNC(=O)NC, the Potency was “inactive”.
In the case of C/C(=N\O)[C@@H](C)NCC(C)(C)CN[C@H](C)/C(C)=N/O, the Potency is reported as “inactive”.
With NC(=O)NS(=O)(=O)c1ccc(Cl)cc1 the Potency was “inactive”.
With ON=C1CCCCC1 the Potency was “inactive”.
For [Cl][Nd]([Cl])[Cl], the Potency was “inactive”.
In the case of CC(C)CCCCCOC(=O)CCS, the Potency is reported as “inactive”.
With O=C1C=CC(=O)O1 the Potency was “inactive”.
With O=c1[nH]c(=O)c2ccccc2o1 the Potency was “inactive”.
For C1CSCCS1, the Potency was “inactive”.
In the case of CCCC=O, the Potency is reported as “inactive”.
With CCCCCCCC/C=C\CCCCCCCC(N)=O the Potency was “inactive”.
With COC(=O)c1c(Cl)c(Cl)c(C(=O)OC)c(Cl)c1Cl the Potency was “inactive”.
COC(=O)C1=C(C)NC(C)=C(C(=O)OCCN(C)Cc2ccccc2)C1c1cccc([N+](=O)[O-])c1 (stereo not given) was tested, and the Potency was “inactive”.
O=C(c1ccccc1)c1ccccc1O was tested, and the Potency was “inactive”.
With CCCCc1ccc(Cl)cc1 the Potency was “inactive”.
In the case of CCOc1c(N2CCOCC2)cnn(C)c1=O, the Potency is reported as “inactive”.
In the case of C=CC(=O)OCCOC1C2CCC1C1CC=CC12 (stereo not given), the activation is reported as -3.51% [at 15.9 µM] (inactive).
For CCCCCCCC(=O)OCCCCCC, the Potency was “inactive”.
For C=C(C)[C@H]1CC=C(C)C(=O)C1, the Potency was “inactive”.
In the case of N[C@H]1C(O)O[C@H](CO)[C@@H](O)[C@@H]1O (stereo not given in full), the Potency is reported as “inactive”.
For Nc1nc(N)nc(-c2ccccc2)n1, the Potency was “inactive”.
For COc1ccc(N=[N+]([O-])c2ccc(OC)cc2)cc1, the Potency was “inactive”.
In the case of CC1(C)[C@H]2CC[C@]1(C)[C@H](O)C2, the Potency is reported as “inactive”.
For O=C(Oc1ccccc1)c1ccc(O)cc1, the Potency was “inactive”.
CCCCCCCC(=O)N(C)C was tested, and the Potency was “inactive”.
With CC(=O)NC(Cc1ccccc1)C(=O)O (stereo not given) the Potency was “inactive”.
With CC/C=C\CCOC(=O)C(C)C the Potency was “inactive”.
In the case of CCC(=O)OC(C)(C)C1CC=C(C)CC1 (stereo not given), the Potency is reported as “inactive”.
For Cc1cc(N)no1, the Potency was “inactive”.
With CCOc1ccccc1OCC the Potency was “inactive”.
CCCCC(CC)COP(=O)(OCC(CC)CCCC)OCC(CC)CCCC (stereo not given) was tested, and the Potency was “inactive”.
In the case of CC(C)c1cc2c(cc1S(=O)(=O)O)[C@@]1(C)CCC[C@@](C)(C(=O)O)[C@@H]1CC2, the Potency is reported as “inactive”.
